Screens from PubChem.
TMEM16A inh – inhibitors of mouse TMEM16A calcium-activated chloride channel. Q8BHY3. HEK293 TMEM16A/YFP iodide influx fluorescence, ionomycin. normalized B-score (activity score, 25-100; higher = stronger inhibition) at 10 µM. 310,000 tested, 1.2% active;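 active means ratio plate-corrected score three or more library SD toward inhibition, starting fluorescence score within five deviations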;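 further: score derived from kinetic fluorescence span divided by baseline fluorescence per well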
Target sequence (Q8BHY3 whole entry, looked up): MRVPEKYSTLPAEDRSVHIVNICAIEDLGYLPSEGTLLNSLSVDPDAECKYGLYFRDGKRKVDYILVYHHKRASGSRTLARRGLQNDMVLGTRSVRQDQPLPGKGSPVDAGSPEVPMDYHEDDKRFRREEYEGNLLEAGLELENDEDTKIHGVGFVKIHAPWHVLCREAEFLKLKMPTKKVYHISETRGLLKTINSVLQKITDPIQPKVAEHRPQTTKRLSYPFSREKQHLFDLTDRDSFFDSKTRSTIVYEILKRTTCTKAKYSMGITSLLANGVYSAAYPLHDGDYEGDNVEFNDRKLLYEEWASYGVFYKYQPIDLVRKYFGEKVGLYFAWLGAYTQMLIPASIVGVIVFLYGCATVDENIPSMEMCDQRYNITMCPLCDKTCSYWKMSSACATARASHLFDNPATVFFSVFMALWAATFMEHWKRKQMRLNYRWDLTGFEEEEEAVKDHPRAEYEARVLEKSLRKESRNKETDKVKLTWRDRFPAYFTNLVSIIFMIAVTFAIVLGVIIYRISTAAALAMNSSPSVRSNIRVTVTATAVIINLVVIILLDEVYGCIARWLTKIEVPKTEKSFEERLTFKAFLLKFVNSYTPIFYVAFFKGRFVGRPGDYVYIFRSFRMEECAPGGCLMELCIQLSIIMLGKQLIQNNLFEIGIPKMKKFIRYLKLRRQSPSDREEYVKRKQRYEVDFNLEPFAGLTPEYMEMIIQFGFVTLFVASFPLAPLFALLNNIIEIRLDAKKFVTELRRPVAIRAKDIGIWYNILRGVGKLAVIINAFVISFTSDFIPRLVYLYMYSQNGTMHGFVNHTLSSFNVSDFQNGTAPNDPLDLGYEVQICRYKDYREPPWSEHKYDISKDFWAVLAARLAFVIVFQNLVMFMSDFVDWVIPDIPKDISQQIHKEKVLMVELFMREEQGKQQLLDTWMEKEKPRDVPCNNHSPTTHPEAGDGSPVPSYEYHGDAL
KCNK9 block – human KCNK9 channel inhibition; AID 488922; B-score at 10 µM; HEK293 KCNK9, FluxOR thallium flux fluorescence; hits give low values; 310,000 tested, 1.2% active;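 active means ratio B-score over 3 SD below the library mean, with starting fluorescence within 5 SD of its mean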;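 further: negative B-score means less thallium flux so channel inhibition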
Kir21 inh – Kir2.1 (mouse) channel inhibition | P35561 | HEK293-Kir2.1, FluxOR thallium flux fluorescence; hits give low values | B-score at 10 µM | 310,000 tested, 0.85% active;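 active means fluorescence ratio B-score at or below minus 3 SD of library scores, with starting-brightness B-score within 2 SD, cut at about -4.2 in these data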;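 further: channel flux triggered by added potassium and thallium sulfate stimulus; B-score of peak minus minimum fluorescence over baseline after thallium stimulus; more negative B-score means stronger Kir2.1 block with less thallium influx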
ANO1 activ – activators or potentiators of mouse TMEM16A chloride channel. B-score at 10 µM. HEK293 TMEM16A/YFP-H148Q/I152L, iodide quench fluorescence; hits give low values. Q8BHY3. 340,000 tested, 0.3% active. AID 623877;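 active means fluorescence-ratio B-score plate-corrected deviation score at least 3 library SD below zero, with starting fluorescence score within 5 deviations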;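 further: channel opened by trigger with iodide after compound preincubation; score built on the fluorescence ratio of max minus min over baseline; more negative score means more quench and so TMEM16A activation or potentiation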
KCNK3 block – human KCNK3 channel inhibition, primary screen | O14649 | AID 602410 | CHO-KCNK3 thallium flux, FluxOR fluorescence; hits give low values | 340,000 tested, 0.84% active | B-score at 10 µM;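 active means B-score under library mean minus 4 SD, starting fluorescence ratio at most library mean plus 5 SD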;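 further: more negative B-score means stronger inhibition of thallium flux through KCNK3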
KCNK9 inh conf – human KCNK9 inhibitor confirmation; HEK293 KCNK9 cells, FluxOR thallium flux fluorescence; AID 492992; inhibition, % at 10 µM; 4,900 tested, 43% active; shares compounds with KCNK9 block;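 active means thallium signal inhibited by more than 5 SD of the compound-free buffer control wells, on both duplicate plates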;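 further: 0% = assay buffer control wells without compound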
Kir2-1 spec – tests whether KCNK9 modulators also affect mouse Kir2.1. shares compounds with KCNK9 block. Kir2.1 cells, FluxOR thallium flux fluorescence. inhibition, % at 10 µM. 4,900 tested, 4% active;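 active means thallium signal drop more than 5 SD beyond the mean of the no-compound control wells, seen in both duplicate plates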;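 further: signal is fluorescence rise after thallium addition divided by baseline fluorescence; plate controls were assay buffer only for no effect and full block by chlorpromazine control for full effect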
KCNK9 uninduced – second counter-screen for KCNK9 modulators: effect in non-induced cells. shares compounds with KCNK9 block. non-induced KCNK9-HEK293, FluxOR thallium flux. inhibition, % at 10 µM. 4,900 tested, 40% active. AID 492997;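 active means thallium signal drop beyond 5 SD of the untreated control mean, on both duplicate plates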;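 further: plate controls were buffer only IC0 wells for no effect and SID17386958 at its maximal inhibitory level for full effect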
Numbers without * were called inactive; i = inactive; · = no result given. In the library only some 3.5% were active in any assay of this set; here they are far more common.

SMILES	TMEM16A inh	KCNK9 block	Kir21 inh	ANO1 activ	KCNK3 block	KCNK9 inh conf	Kir2-1 spec	KCNK9 uninduced
O=C(COC(=O)Cc1ccc(S(=O)(=O)N2CCOCC2)s1)Nc1ccc(OC(F)F)cc1	·	·	·	i	i	·	·	·
CCc1ccccc1OCCCCN1CCCC1	i	i	0.02	i	i	·	·	·
Cc1ccc(SCCN2CCN(Cc3ccccc3)CC2)cc1	i	i	-4.3	i	i	i	i	i
Cc1cnc(C(=O)N2CCCC(N3CCN(c4ccccc4C)CC3)C2)cn1 (configuration not stated)	i	i	-0.14	i	i	·	·	·
O=C(c1ccc(COc2ccccc2Br)o1)N1N=C(C(F)F)CC1(O)C(F)F (configuration not stated)	i	i	-0.34	i	i	·	·	·
Cc1ccc(C(=O)N2CCN(Cc3ccc4c(c3)OCO4)CC2)o1	i	i	0.54	i	i	·	·	·
Cc1occc1-c1nnc(SCC(=O)O)n1-c1ccccc1	i	i	-1.1	i	i	·	·	·
CCN(C(=O)COC(=O)c1ccc(Cl)cc1N)C1CCCCC1	i	i	0.77	i	i	i	i	i
COC(=O)N/N=C/c1c(C)nn(-c2cccc(Cl)c2)c1Cl	i	-8.3*	-0.49	i	i	42%*	i	28%*
CCCCOP(=O)(OCCCC)C1(C)CC(=O)CC(C)(C)C1 (configuration not stated)	·	·	·	i	i	·	·	·
CCN(CCCn1c(SCC#N)nc2ccccc2c1=O)c1ccccc1	i	-11*	0.61	i	-9.3*	44%*	i	28%*
COc1ccc(-c2cc(C)no2)cc1S(=O)(=O)NCCCN1CCCCCC1	i	i	0.59	i	i	·	·	·
COc1ccc(NC(=O)Oc2cc(C)ccc2C(C)C)cc1	i	i	-0.47	i	i	·	·	·
CC(=O)N1CCn2c3ccc(C)cc3c3cccc1c32	i	i	0.04	i	i	·	·	·
CC1CN(C(=O)COc2ccc3ccccc3c2)CC(C)O1 (configuration not stated)	·	·	·	i	i	·	·	·
CC(=O)Nc1ccc(S(=O)(=O)N2CCC(C(=O)N[C@@H](C)C(=O)NC3CCCC3)CC2)cc1	i	i	0.9	i	i	·	·	·
Cc1cc(C)cc(NC(=S)NCc2ccc3[nH]c4c(c3c2)CCCC4)c1	i	i	-0.05	i	i	i	i	i
COc1cccc(OC)c1CN1CCCC(C(=O)c2ccccc2SC)C1 (configuration not stated)	i	i	-1.9	i	i	i	i	i
CC(=O)Nc1ccc(S(=O)(=O)NCC(=O)Nc2ccc3c(c2)OCO3)cc1	·	·	·	i	i	·	·	·
COc1cc(CN2CCN(Cc3ccccc3C(F)(F)F)CC2)cc(OC)c1OC	i	i	0.04	i	i	i	i	i
CCCC(=O)c1ccc(N2CCN(C(=O)c3ccc(Br)cc3)CC2)c(F)c1	i	i	0.35	i	i	·	·	·
Cn1c(SCC(=O)NCCc2ccccc2)nnc1C1CCCCC1	i	i	1.7	i	i	·	·	·
COc1ccc([N+](=O)[O-])cc1NC(=O)C(C)Sc1ccccc1 (configuration not stated)	i	i	-0.09	i	i	·	·	·
O=C(CCl)N(c1ccc(Cl)cc1)c1c[nH]c2ccccc12	i	i	-4	i	i	i	i	i
CCn1c(SCc2cccc(C(=O)O)c2)nnc1-c1ccccc1	i	i	0.02	i	i	·	·	·
SMILES	TMEM16A inh	KCNK9 block	Kir21 inh	ANO1 activ	KCNK3 block	KCNK9 inh conf	Kir2-1 spec	KCNK9 uninduced
O=[N+]([O-])c1ccc(S(=O)(=O)Nc2ccc3c(c2)OCCO3)cc1	i	-8.1*	-0.25	i	i	i	i	i
O=C(CC(c1ccccc1)c1cc(Br)ccc1O)NCc1ccco1 (configuration not stated)	i	-11*	-2.4	i	-11*	48%*	i	i
CC(=O)c1cccc(NC(=O)C(C)OC(=O)CCc2nc3ccccc3c(=O)[nH]2)c1 (configuration not stated)	·	·	·	i	i	·	·	·
CC(C)CN(C(=O)CN1CCc2ccccc21)c1c(N)n(CC(C)C)c(=O)[nH]c1=O	i	i	0.34	i	i	·	·	·
CC(C)S(=O)(=O)c1nsc2nc(=O)c(/C=C3\C=Nc4ccccc43)c(N)n12	i	i	0.38	i	i	i	i	i
CSCc1cc(N2CCOCC2)nc(SCc2ccc(Cl)c(Cl)c2)n1	i	-9.2*	-1.2	i	i	31%*	i	38%*
CN1CCN(S(=O)(=O)c2ccc(NC(=O)c3ccc(Br)s3)cc2)CC1	i	i	-1	i	i	·	·	·
N=c1oc2ccc3ccccc3c2cc1C(N)=S	i	i	-0.44	i	i	·	·	·
CCN=C(Nc1ccc2c(c1)OCO2)SC1CC(=O)N(c2ccc(OC)cc2)C1=O (configuration not stated)	i	i	2.3	i	i	·	·	·
CCC(C)(C)c1ccc(OCCCC[n+]2ccccc2)c(C(C)(C)CC)c1	i	i	-3.6	i	i	·	·	·
O=C1c2[nH]nc(-c3ccccc3O)c2C(c2cccc(O)c2)N1Cc1ccco1 (configuration not stated)	i	-8.4*	-0.55	i	i	26%*	i	30%*
Cc1ccc2[nH]c(C)c(/C=C/c3cc[n+](C)cc3)c2c1	i	-8.1*	-12	i	i	76%*	56%*	75%*
COc1ccc(C)cc1NC(C)C(=O)NC(=O)NC1CCCCC1 (configuration not stated)	·	·	·	i	i	·	·	·
O=C(NC1CC1)C1CCN(S(=O)(=O)c2ccc(Cl)c([N+](=O)[O-])c2)CC1	·	·	·	i	i	·	·	·
CC(C)c1nc(N2CCOCC2)c(C#N)c2c1CCC2	i	i	0.23	i	i	·	·	·
CC1CCC(C(C)C)C(OCC(O)CNC(C)c2ccccc2)C1 (configuration not stated)	i	i	-2	i	i	·	·	·
CN(C)c1ccc(-c2sc(Nc3ccccc3)n[n+]2-c2ccc(F)cc2)cc1	i	i	-6.7	i	i	·	·	·
